What all share (experiment): qHTS profiling for inhibitors of Plasmodium falciparum proliferation (AID 504749); note: nearly all actives have a fitted effect of over 60% in size
What all share (settings): P. falciparum in erythrocytes, SYBR Green DNA, 72 h; series mostly up to 28.7 µM

In one test the test system is N140. In a few lines:
(§1)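 SYBR Green fluorescence (ex 485 nm, em 535 nm) reports parasite DNA after 72 h compound exposure of infected red cells at 0.3% parasitemia, 2.5% hematocrit; signal normalized to 0.29 uM artemisinin and vehicle wells.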

The next test deals with P93_24. The method in brief:
as §1

The subject of a further test is P94_40. In a few lines:
as §1

A further test deals with PAD. In a few lines:
as §1

For the next test, the system named is PC15. The method in brief:
as §1

The next test deals with PC26. In a few lines:
as §1

A further test relates to PC49. In a few lines: as §1
The next test relates to SC27B. The method in brief:
as §1

A further test has as its system TAB109. The method in brief:
as §1

Another test has as its system TAB113. In a few lines:
as §1

Each structure is given as a SMILES string. Results filed as inconclusive are left out. The source made the active and inactive calls. Calls come from the whole dose curve; as a rule, active = well fitted inhibition curve with a large enough effect; inconclusive = small, poorly fitted or top-dose-only effect; inactive = flat fitted curve, though single readings scatter.
Potency is the fitted concentration of half-maximal effect.

For `CC(C)(Sc1cc(C(C)(C)C)c(O)c(C(C)(C)C)c1)Sc1cc(C(C)(C)C)c(O)c(C(C)(C)C)c1`, the Potency entry with N140, in the test on P93_24, with P94_40, with PAD, in the test with PC15 and with PC26 was “inactive” throughout. In addition, the Potency result in the test on PC49, in the test with SC27B, in the test on TAB109 and with TAB113 was “inactive” each time.
As to `CC(=O)Oc1ccccc1C(=O)Nc1ncc([N+](=O)[O-])s1`, the Potency entry in the test on N140, in the test on P93_24, in the test with P94_40, in the test on PAD, in the test on PC15 and in the test with PC26 was “inactive” each time. The Potency result in the test on PC49, in the test with SC27B, with TAB109 and in the test on TAB113 was “inactive” in each case.
For the compound `Cn1nnc2c(C(N)=O)ncn2c1=O`, the Potency entry with N140, in the test with P93_24, in the test with P94_40, in the test with PAD, in the test on PC15 and in the test with PC26 was “inactive” in each case. Besides, the Potency entry in the test with PC49, with SC27B, in the test on TAB109 and in the test on TAB113 was “inactive” in each case.
In the case of `CC1=NN(c2ccccc2)C(=O)C1`, the Potency entry in the test with N140, in the test with P93_24, with P94_40, in the test on PAD, in the test on PC15 and in the test on PC26 was “inactive” each time. The Potency entry with PC49, in the test with SC27B, with TAB109 and in the test with TAB113 was “inactive” each time.
Consider `CC(C)(C#N)c1cc(Cn2cncn2)cc(C(C)(C)C#N)c1`, for which the Potency result in the test with N140, in the test with P93_24, in the test with P94_40, in the test with PAD, in the test on PC15 and in the test with PC26 was “inactive” in each case. Further, the Potency result in the test on PC49, with SC27B, in the test with TAB109 and with TAB113 was “inactive” each time.
Take `Cc1noc(NS(=O)(=O)c2ccc(N)cc2)c1C`: the Potency entry in the test with N140, with P93_24, in the test with P94_40, in the test with PAD, in the test with PC15 and in the test with PC26 was “inactive” throughout. Besides, the Potency entry with PC49, with SC27B, in the test with TAB109 and with TAB113 was “inactive” each time.
With `Cc1ccnc2c1NC(=O)c1cccnc1N2C1CC1`, the Potency entry in the test on N140, with P93_24, in the test on P94_40, in the test with PAD, in the test on PC15 and in the test with PC26 was “inactive” in each case. The Potency result in the test on PC49, in the test on SC27B, in the test on TAB109 and with TAB113 was “inactive” in each case.
Regarding `N[C@@H](C(=O)N[C@@H]1C(=O)N2C(C(=O)O)=C(Cl)CS[C@H]12)c1ccccc1`, the Potency result in the test on N140, in the test on P93_24, in the test with P94_40, in the test on PAD, with PC15 and in the test on PC26 was “inactive” throughout. Besides, the Potency result in the test on PC49, with SC27B, in the test on TAB109 and with TAB113 was “inactive” throughout.
`COc1ccc(C(=O)CC(=O)c2ccc(C(C)(C)C)cc2)cc1`: the Potency result in the test with N140, with P93_24, in the test with P94_40, in the test on PAD, with PC15 and with PC26 was “inactive” throughout. Further, the Potency entry with PC49, with SC27B, with TAB109 and in the test with TAB113 was “inactive” each time.
For the compound `C#CCN[C@@H]1CCc2ccccc21`, the Potency entry in the test with N140, in the test on P93_24, with P94_40, with PAD, in the test with PC15 and with PC26 was “inactive” throughout. For the same compound, the Potency result with PC49, with SC27B, in the test with TAB109 and in the test on TAB113 was “inactive” each time.
With `CNS(=O)(=O)Cc1ccc2[nH]cc(CCN(C)C)c2c1`, the Potency entry in the test with N140, with P93_24, with P94_40, in the test on PAD, in the test on PC15 and with PC26 was “inactive” in each case. The Potency result with PC49, in the test on SC27B, in the test on TAB109 and in the test with TAB113 was “inactive” throughout.
Regarding `CNCC[C@H](Oc1cccc2ccccc12)c1cccs1`, the Potency in the test with N140 was 8.91 µM (active); in the test with P93_24 it was 3.16 µM (active); with P94_40 it was 10 µM (active); in the test with PAD, 11.2 µM (active); in the test on PC15, 5.01 µM (active); in the test on PC26, 8.49 µM (active). The figures for the Potency in the test with PC49, in the test with TAB109 and in the test on TAB113 were 4.47 µM (active), 7.08 µM (active) and 8.91 µM (active), respectively.
Take `CCN(C)C(=O)Oc1cccc([C@H](C)N(C)C)c1`: the Potency entry with N140, with P93_24, with P94_40, with PAD, with PC15 and in the test with PC26 was “inactive” throughout. In addition, the Potency entry in the test with PC49, with SC27B, in the test with TAB109 and in the test with TAB113 was “inactive” each time.
Take `CNC1CCCN(c2c(F)cc3c(=O)c(C(=O)O)cn(C4CC4)c3c2OC)C1` (centres undefined): the Potency result in the test with N140, in the test on P93_24, in the test on P94_40, in the test on PAD, in the test with PC15 and with PC26 was “inactive” in each case. Also, the Potency entry in the test on PC49, in the test with SC27B, in the test on TAB109 and in the test with TAB113 was “inactive” throughout.
On to `O=C(O)c1cc(=O)[nH]c(=O)[nH]1`, for which the Potency result in the test with N140, with P93_24, with P94_40, in the test with PAD, with PC15 and in the test on PC26 was “inactive” each time. Also, the Potency result with PC49, in the test on SC27B, in the test on TAB109 and in the test with TAB113 was “inactive” throughout.
Consider `CCCN[C@H]1CCc2nc(N)sc2C1`, for which the Potency result in the test with N140, in the test on P93_24, in the test with P94_40, in the test with PAD, with PC15 and in the test on PC26 was “inactive” in each case. For the same compound, the Potency entry in the test with PC49, in the test with SC27B, in the test with TAB109 and in the test on TAB113 was “inactive” each time.
Take `C1CCC(C(CC2CCCCN2)C2CCCCC2)CC1` (centres undefined): the Potency in the test on N140 was 10 µM (active); in the test on P93_24, 12.6 µM (active); with P94_40, 11.2 µM (active); in the test with PAD, 6.31 µM (active); in the test with PC15 it was 5.01 µM (active); in the test with PC26 it was 7.57 µM (active). The Potency was 2.82 µM (active) in the test on PC49, 7.94 µM (active) in the test on SC27B, 5.62 µM (active) with TAB109 and 6.31 µM (active) in the test on TAB113.
Consider `CN(CCOc1ccc(CC2SC(=O)NC2=O)cc1)c1ccccn1` (centres undefined), for which the Potency result in the test on N140, with P93_24, in the test on P94_40, in the test with PAD, with PC15 and in the test on PC26 was “inactive” each time. Further, the Potency result in the test with PC49, in the test on SC27B, in the test on TAB109 and with TAB113 was “inactive” each time.
Consider `COc1nc(N)nc2c1ncn2[C@@H]1O[C@H](CO)[C@@H](O)[C@@H]1O`, for which the Potency entry with N140, in the test with P93_24, with P94_40, in the test on PAD, in the test with PC15 and with PC26 was “inactive” throughout. Besides, the Potency entry in the test with PC49, in the test with SC27B, in the test with TAB109 and with TAB113 was “inactive” in each case.

These data come from PubChem BioAssay (NCATS).
